From the supplement of paper PMC10127200
Structures can show the parent of a compound that is named as a salt.

The compounds below were run on FB (assay: Euclidean distance of Cell Painting phenotypic profile (signed KS, 77 features) to DMSO centroid (dimensionless distance); 5 or 10 uM (library dependent); higher = stronger phenotypic change vs DMSO (phenoactivity)). Details: 48 h.
How it was run: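 Library compounds were applied at 10 or 5 uM, depending on the library, with 0.1% DMSO final, for 48 h to five cancer lines and a healthy fibroblast line. After staining, cells were imaged confocally at 20X across 9 fields per well, and Harmony extracted 77 features, each scored as a signed Kolmogorov-Smirnov statistic against vehicle wells on the same plate. Phenoactivity is the Euclidean distance between each profile and the median vehicle profile, with profiles first plate-position corrected, correlation-weighted and averaged over replicates at the top dose.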
COc1nc(C)nc(Cl)c1NC1=NCCN1 [Moxonidine] showed an Euclidean distance of 0.879.
In the case of CO[C@H]1C[C@@H]2CC[C@@H](C)[C@@](O)(O2)C(=O)C(=O)N2CCCC[C@H]2C(=O)O[C@H]([C@H](C)C[C@@H]2CC[C@H](n3cnnn3)[C@H](OC)C2)CC(=O)[C@H](C)/C=C(\C)[C@@H](O)[C@@H](OC)C(=O)[C@H](C)C[C@H](C)/C=C/C=C/C=C/1C [Zotarolimus(ABT-578)], the Euclidean distance was 2.7.
In the case of N#CC(c1ccnc(OCc2ccc(CN3CCOCC3)cc2)n1)c1nc2ccccc2s1 (centres undefined) [Bentamapimod], the Euclidean distance was 1.81.
With CC(N/C(=N\C#N)Nc1ccncc1)C(C)(C)C (centres undefined) [Pinacidil] the Euclidean distance was 1.15.
CN1CCN2c3ncccc3Cc3ccccc3C2C1 (centres undefined) [Mirtazapine] was tested, and the Euclidean distance was 0.869.
Compound Cc1cn([C@H]2C=C[C@@H](CO)O2)c(=O)[nH]c1=O [Stavudine (d4T)] has an Euclidean distance of 0.969.
For CN1CCC(NC(=O)c2cc(-c3c(O)cc(O)cc3Oc3ccc([N+](=O)[O-])cc3)on2)CC1, the Euclidean distance was 3.37.
CN1[C@@H]2CC[C@H]1C[C@@H](OC(=O)c1c[nH]c3ccccc13)C2 [Tropisetron] gave an Euclidean distance of 1.46.
Work on Cc1cc(C)cc(OCC2CNC(=O)O2)c1 (centres undefined) [Metaxalone] yielded an Euclidean distance of 0.753.
O=C(Nc1ccc(Cl)cc1)Nc1ccc(Cl)c(Cl)c1 [Triclocarban] gave an Euclidean distance of 1.74.
In the case of CC1(C)O[C@H]2CC(=O)OC[C@]23[C@H]2CC[C@@]4(C)[C@H](c5ccoc5)OC(=O)[C@H]5O[C@]54[C@]2(C)C(=O)C[C@@H]13 [Limonin], the Euclidean distance was 0.843.
For CN1CCC(=C2c3ccccc3C=Cc3ccccc32)CC1 [Cyproheptadine hydrochloride], the Euclidean distance was 1.89.
With CC1(C)S[C@@H]2[C@H](NC(=O)[C@H](N)c3ccc(O)cc3)C(=O)N2[C@H]1C(=O)O [Amoxicillin trihydrate] the Euclidean distance was 0.987.
Compound Oc1ccc(C2CNCCc3c2cc(O)c(O)c3Cl)cc1 (centres undefined) [Fenoldopam mesylate] has an Euclidean distance of 0.976.
Compound O=C1NC(=O)/C(=C/c2cccc(C(F)(F)F)c2)S1 has an Euclidean distance of 1.49.
O=C(O)CNC(=O)c1ncc(-c2cccc(Cl)c2)cc1O [Vadadustat] gave an Euclidean distance of 1.67.
For CCOC(=O)[C@H](CCc1ccccc1)N[C@@H](C)C(=O)N1Cc2cc(OC)c(OC)cc2C[C@H]1C(=O)O [Moexipril HCl], the Euclidean distance was 0.74.
CCCC(=O)O[C@]1(C(=O)CCl)[C@H](C)C[C@@H]2[C@@H]3CCC4=CC(=O)C=C[C@]4(C)[C@]3(F)C(=O)C[C@@]21C [clobetasone butyrate] showed an Euclidean distance of 1.92.
For Oc1ccc(OCc2ccccc2)cc1 [Monobenzone], the Euclidean distance was 1.45.
O=C(Nc1ccncc1)c1cc([N+](=O)[O-])ccc1Cl gave an Euclidean distance of 0.879.
CN(C)C[C@@H]1CCn2cc(c3ccccc32)C2=C(C(=O)NC2=O)c2cn(c3ccccc23)CCO1 gave an Euclidean distance of 3.89.
Cc1cc(Nc2ncnc3ccc(-c4ccc(CNCCS(C)(=O)=O)o4)cc23)ccc1Oc1ccn2ncnc2c1 [HER2-Inhibitor-1] showed an Euclidean distance of 1.37.
Compound CC(C)(C)C(=O)Oc1ccc(S(=O)(=O)Nc2ccccc2C(=O)NCC(=O)O)cc1 [Sivelestat (ONO-5046)] has an Euclidean distance of 1.16.
For Cc1cc(OCCCS(C)(=O)=O)cc(C)c1-c1cccc(COc2ccc3c(c2)OC[C@H]3CC(=O)O)c1, the Euclidean distance was 2.38.
COc1cc2c(cc1OC)CN(CCc1ccc(NC(=O)c3cc(OC)c(OC)cc3NC(=O)c3cnc4ccccc4c3)cc1)CC2 [Tariquidar] showed an Euclidean distance of 1.17.
With COc1nccnc1NS(=O)(=O)c1ccc(N)cc1 [Sulfalene(SMPZ)] the Euclidean distance was 1.41.
CC(=O)O[C@@]12CO[C@@H]1C[C@H](O)[C@@]1(C)C(=O)[C@H](O)C3=C(C)[C@@H](OC(=O)[C@H](O)[C@@H](NC(=O)OC(C)(C)C)c4ccccc4)C[C@@](O)([C@@H](OC(=O)c4ccccc4)[C@H]21)C3(C)C [Docetaxel] gave an Euclidean distance of 2.64.
CC(C)Cn1cnc2c(N)nc3ccccc3c21 [Imiquimod] gave an Euclidean distance of 0.784.
With CC(=O)N1CCN(CCOc2ccc(C3CCN(C4=Nn5c(nnc5C(F)(F)F)CC4)CC3)cc2)CC1 the Euclidean distance was 1.76.
With CC1(C)CC(=O)c2c(C(F)(F)F)nn(-c3ccc(C(N)=O)c(N[C@H]4CC[C@H](OC(=O)CN)CC4)c3)c2C1 the Euclidean distance was 3.31.
Compound Cc1cc(CN2CCN(c3c(Br)cnc4nc(-c5ccc(N6CCN(C)CC6)cc5)[nH]c34)CC2)no1 has an Euclidean distance of 0.806.
In the case of O=C(NC(NC(=S)Nc1ccc(F)c([N+](=O)[O-])c1)C(Cl)(Cl)Cl)C(c1ccccc1)c1ccccc1 (centres undefined), the Euclidean distance was 1.49.
CC(C)CC(N)=O [Isovaleramide] gave an Euclidean distance of 0.571.
CC(C(=O)O)c1ccc2c(c1)CC(=O)c1ccccc1S2 (centres undefined) [Zaltoprofen] gave an Euclidean distance of 0.873.
Compound O=C1CN(/N=C/c2ccc(-c3ccc([N+](=O)[O-])cc3)o2)C(=O)N1 [Dantrolene sodium hemiheptahydrate] has an Euclidean distance of 1.21.
Compound Cc1cnc(Nc2ccc(N3CCN(C)CC3)cc2)nc1Nc1cccc(S(=O)(=O)NC(C)(C)C)c1 has an Euclidean distance of 3.58.
Work on Clc1ccc(COC(Cn2ccnc2)c2ccc(Cl)cc2Cl)cc1 (centres undefined) [Econazole] yielded an Euclidean distance of 1.02.
For CC(C)NC(=N)NC(=N)Nc1ccc(Cl)cc1 [Proguanil], the Euclidean distance was 0.927.
NC(=O)N[C@@H](CCC(=O)O)C(=O)O [Carglumic Acid] was tested, and the Euclidean distance was 1.06.
